A selection: hits, their analogues and other compounds. The true share with any hit is near 21%.
Gal4-VP16 FLuc – counter-screen for ROR gamma inhibitors: Gal4-VP16 reporter | Potency, µM (titrated, usually from 53.6 µM), for inactives: at the top dose activity, negative = inhibition, actives largely listed as inhibitors | Drosophila S2 Gal4-VP16 UAS-luciferase, luminescence, 20 h | AID 2546 | 310,000 compounds, 3.5% hits;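 also: Gal4-VP16 expression switched on by copper sulfate through the metallothionein promoter; potency is read from the fitted curve at half-maximal effect; nearly all actives have a fitted effect of over 50% in size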
IL-1B inflam inh – blocks inflammasome-driven IL-1 beta release | activity change, % at 57.5 µM | AID 743279 | 360,000 compounds, 4.7% hits | THP-1 LPS/ATP IL-1B secretion, AlphaLISA, 16 h; stronger effect = lower value; in the data active = activity change below about -50%; inconclusive = mostly about -30% to -49%
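Secreted IL-1B measured by AlphaLISA bead assay after 16 h compound exposure of THP-1 cells; compounds (final up to 57.5 uM) added 1 h before LPS (250 ng/mL) and ATP (1.25 mM) stimulation; lower signal means less secretion.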
TDP1 cell noCPT – qHTS for Inhibitors of human tyrosyl-DNA phosphodiesterase 1 (TDP1): qHTS in cells in absence of CPT; AID 686978, 2013; 420,000 compounds, 15% hits; Potency, µM (highest dose often 46.2 µM), inactives show top-dose activity change, negative = growth inhibition, usual class: inhibitors; DT40 Tdp1-/- hTDP1 cells, no CPT, ATP luminescence, 48 h; also: potency is read from the fitted curve at half-maximal effect; nearly all actives have a fitted effect of over 55% in size
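A cellular qHTS used chicken DT40 cells lacking endogenous Tdp1 but carrying stably transfected human TDP1. Compounds were applied without camptothecin, and cell growth kinetics were judged by ATP-dependent luminescence after ≥48 hr.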
RORgamma inh – blocks mouse ROR gamma transcriptional activity. Drosophila S2 Gal4-RORgamma UAS-luciferase reporter, 20 h. Potency, µM (series often up to 53.6 µM), for inactives: top-dose activity change, negative = inhibition, hits mostly inhibitors. 310,000 compounds, 5.4% hits. AID 2551; also: potency is read from the fitted curve at half-maximal effect; nearly all actives have a fitted effect of over 60% in size
Target sequence (P51450 whole entry, looked up, the tested form may be a part): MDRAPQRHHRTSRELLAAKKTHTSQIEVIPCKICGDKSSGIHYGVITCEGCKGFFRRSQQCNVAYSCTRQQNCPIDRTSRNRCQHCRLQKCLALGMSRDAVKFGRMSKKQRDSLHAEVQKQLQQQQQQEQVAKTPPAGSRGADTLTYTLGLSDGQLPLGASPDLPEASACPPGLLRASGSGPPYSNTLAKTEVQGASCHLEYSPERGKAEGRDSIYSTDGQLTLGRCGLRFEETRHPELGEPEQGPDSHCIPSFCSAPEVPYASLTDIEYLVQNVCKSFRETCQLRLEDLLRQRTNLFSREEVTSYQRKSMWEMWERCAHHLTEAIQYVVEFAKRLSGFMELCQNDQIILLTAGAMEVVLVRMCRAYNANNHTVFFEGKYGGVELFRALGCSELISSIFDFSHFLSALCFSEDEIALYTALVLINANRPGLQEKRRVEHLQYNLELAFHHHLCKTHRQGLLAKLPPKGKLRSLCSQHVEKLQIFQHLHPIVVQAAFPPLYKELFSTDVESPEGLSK
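Schneider cells (Drosophila), stable Gal4 DBD–ROR gamma + UAS-luc; 1 hr cmpd preincubation; Cu2+ induction 700 uM final; 20 hr ambient; luminescence.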
ELG1 repair inh – ELG1-dependent DNA repair inhibition | HEK293T ELG1-luciferase reporter, luminescence, 16 h; DNA damage induced by 5-fluorouridine | Potency, µM (highest dose often 46.1 µM), for the others: at the highest dose activity change, negative = inhibition, hits mostly inhibitors | 330,000 compounds, 2.3% hits | AID 504467; also: potency is read from the fitted curve at half-maximal effect; nearly all actives have a fitted effect of over 55% in size
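Quantitative HTS, concentration-response format. 2,000 cells/well co-treated with 5-fluorouridine and compound, 16 hr in 5% CO2 at 37 °C; ONE-Glo luminescence read after 30 min.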
DT40 TDP1 CPT – DT40-hTDP1 cell growth loss with CPT; chicken DT40 Tdp1-/-;hTDP1 cells + 20 nM CPT, ATP luminescence, 48 h; Potency, µM (series often up to 46.2 µM), for inactives: at the top dose activity change, negative = growth inhibition, actives largely listed as inhibitors; 420,000 compounds, 12% hits; AID 686979; also: potency is read from the fitted curve at half-maximal effect; nearly all actives have a fitted effect of over 55% in size
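Chicken DT40 Tdp1-/- cells complemented with human TDP1, 400 cells/well, exposed to compounds plus 20 nM camptothecin for at least 48 h at 37 C; viability read as ATP content by CellTiter-Glo luminescence.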
Active calls of the source: *; ? = inconclusive; · = no result shown; [ ] = remark or other dose. Unless noted, calls follow the shape of the dose curve; as a rule, active = well fitted curve in the direction sought with a large enough effect; inconclusive = small, poorly fitted or top-dose-only effect, or another doubt; inactive = no such curve, though single readings can be large; an effect the other way counts as inactive or inconclusive. % is scaled to controls: 0 for no effect and ±100 for the full control effect.

SMILES	Gal4-VP16 FLuc	IL-1B inflam inh	TDP1 cell noCPT	RORgamma inh	ELG1 repair inh	DT40 TDP1 CPT
C[C@@H]1CC[C@]2(C(=O)O[C@@H]3O[C@H](CO)[C@@H](O)[C@H](O)[C@H]3O)CC[C@]3(C)C(=CCC4[C@@]5(C)CC[C@H](O[C@@H]6OC[C@H](O)[C@H](O[C@@H]7O[C@H](CO)[C@@H](O)[C@H](O)[C@H]7O)[C@H]6O)C(C)(C)C5CC[C@]43C)C2[C@]1(C)O (some centres not stated)	·	9	5%	·	?	-13%
O=S(=O)(Nc1ccc(C(O)(C(F)(F)F)C(F)(F)F)cc1)c1ccc(Cl)c2nonc12	·	-114*	15µM*	·	·	13µM*
O=C(CCCN1C(=O)/C(=C/c2ccccc2Cl)SC1=S)NCCCN1CCOCC1	13µM*	-104*	?	5µM*	-18%	21µM*
CCCCOc1ccc(C2(C)NC(=O)NC2=O)cc1 (configuration not stated)	18%	11	18µM*	2%	9%	?
Cc1nn(-c2ccccc2)c2c1C(c1ccc(Cl)cc1)N(c1ccccc1)C(=O)N2 (configuration not stated)	1%	-14	-25%	21%	?	?
O=C1CC(c2ccc3c(c2)OCCO3)Oc2ccccc21 (configuration not stated)	-6%	-12	-20%	-12%	?	?
CCOc1ccc(CNC(=O)CCS(=O)(=O)c2cc3c4c(c2)CCN4C(=O)CC3)cc1	·	·	-14%	·	·	-8%
CCCCOC(=O)c1ccc(NC(=O)C(=O)CC(=O)c2ccc(OC)cc2)cc1	?	-4	16µM*	-41%	-20%	16µM*
O=C(Cc1c(O)c2ccccc2[nH]c1=O)N(Cc1ccccc1)Cc1ccccc1	-1%	65	0%	-12%	0%	-15%
COc1ccc(Nc2c(-c3cc4ccccc4o3)nc3nc(C)cc(C)n23)cc1	·	10	?	·	·	?
CCOC(=O)c1sc(Nc2cccc(C)c2C)nc1C	5%	·	·	?	-1%	·
Cc1ccccc1Cn1c(=O)n(CC2CCC(C(=O)N3CCC(C)CC3)CC2)c(=O)c2sccc21 (configuration not stated)	·	·	16µM*	·	·	23µM*
Cc1ccc(SCc2c(C#N)c3ccccc3n2C)cc1	?	-3	21µM*	12%	13%	21µM*
COc1cc(/C=N/Nc2nc(-c3ccc(S(=O)(=O)N(C)C)cc3)cs2)ccc1O	1%	-91*	7.3µM*	?	12µM*	8.2µM*
CNC(=O)CSc1nc(N)c2c3c(sc2n1)CCC3	0%	-1	2%	-8%	29%	2%
Cc1nc(-c2ccc(Cl)cc2)sc1CCNC(=O)c1ccco1	·	·	18µM*	·	·	21µM*
Cc1cccc(NC(=S)N(CCN(C)C)Cc2cc3cccc(C)c3[nH]c2=O)c1	-6%	?	6.5µM*	-11%	13µM*	?
Cc1cccc(C(=O)NC(=S)Nc2ccc(S(=O)(=O)N3CCN(C)CC3)cc2)c1	?	0	23µM*	13µM*	12%	?
CN(C)CCN(C(=O)c1cccc2ccccc12)c1nc2cc3c(cc2s1)OCO3	-4%	-91*	?	-17%	?	?
Cc1ccc(/C=N/NC(=O)c2ccncc2)s1	?	22	15µM*	7.1µM*	1%	6.5µM*
Cc1ccc(-c2csc3ncnc(N4CCN(S(=O)(=O)c5ccc(C#N)cc5)CC4)c23)cc1	·	7	16µM*	·	·	?
COc1cc2c(NC3CCN(C(C)C)CC3)nc(N3CCCN(C)CC3)nc2cc1OCCOCCN1CCCC1	·	·	14µM*	·	·	10µM*
Cc1nc(NC2CCCCC2)c2nc(-c3ccccc3)n(C(C)CN(C)C)c2n1 (configuration not stated)	-1%	·	·	10µM*	·	·
Cc1ccc2oc(=O)c3cnn(CC(=O)N(C)c4ccc(F)cc4)c3c2c1	·	·	-4%	·	·	0%
O=C(c1cc(C2CC2)nn1-c1ccccc1)N1CCN(Cc2c(F)cccc2Cl)CC1	·	-21	?	·	?	?
SMILES	Gal4-VP16 FLuc	IL-1B inflam inh	TDP1 cell noCPT	RORgamma inh	ELG1 repair inh	DT40 TDP1 CPT
O=C(O)/C=C\C(=O)Nc1ccccc1C(=O)NC1CCCCC1	10%	-15	-4%	2%	?	-4%
O=C1c2ccccc2NC(c2c(Cl)cccc2Cl)N1Cc1ccccc1 (configuration not stated)	-13%	?	18µM*	?	-2%	16µM*
NC(=O)c1nsc(C(=O)N(c2ccccc2)C(C(=O)NCc2ccc(F)cc2)c2ccc(O)cc2)c1N (configuration not stated)	-1%	-19	18µM*	-2%	?	21µM*
COCc1cccc(C2=CC(=O)C[C@H](c3ccc(F)cc3)C2)c1	·	0	?	·	?	?
CCCc1cc(=O)oc2c(CNc3ccc(OCC)cc3)c(O)ccc12	0%	0	?	-23%	-28%	12µM*
CN(c1ccc(F)cc1)S(=O)(=O)c1ccc(Cl)c(C(=O)Nc2ccc3c(c2)CCC3)c1	-3%	-17	3.7µM*	67%	?	5.2µM*
COc1cccc(CC(=O)NNC(=O)CN(C)S(=O)(=O)c2ccc(C)cc2)c1	·	5	10%	·	?	-7%
O=Nc1c(-c2ccccc2)cc2ccccn12	?	-29	-21%	-6%	?	?
CCCc1nc2c(C)cc(Br)cn2c1Cc1ccccc1C(F)(F)F	·	39	23µM*	·	·	23µM*
Cn1c(N/N=C\c2cccc(O)c2)cc(=O)n(C)c1=O	-4%	24	?	24%	14%	4%
COc1cc(CNCc2ccc(Br)cc2)cc(OC)c1	1%	-6	?	-3%	1%	?
COC(=O)CC1=NN(c2ccccc2)C(=O)/C1=C\c1ccc(OC)cc1	-1%	-23	?	25%	?	21µM*
COc1ccc2nc(SCC(=O)c3c(C)[nH]c4ccccc34)nc(C)c2c1	·	·	-13%	·	·	1%
CCOC(=O)C(=C1Nc2ccccc2N1)n1c(-c2cnccn2)nc2ccccc21	·	-15	-25%	·	·	-19%
CCN1CCN(S(=O)(=O)c2ccc(Cl)c(C(=O)N(CC(C)C)C3CCS(=O)(=O)C3)c2)CC1 (configuration not stated)	·	-9	-11%	·	·	-28%
CCC1CN(CCNC(=O)c2cc(C(C)C)nn2C)Cc2cc(OC)ccc2O1 (configuration not stated)	·	·	-23%	·	·	-13%[9.04 µM]
O=C(O)c1ccccc1SCCS(=O)(=O)c1ccc(Cl)cc1Cl	3%	36	-28%	-2%	0%	3%
COc1ccc2c(c1)O[C@@H](c1ccc3c(c1)OCO3)[C@H](O)C2=O	-11%	·	·	0%	·	·

Compound activity as filed in PubChem BioAssay.
